Reference: PubChem BioAssay (NCATS)
Where “and” joins values, the source holds several entries; their conditions need not be identical. Identical values can stand only once. Results filed as inconclusive are left out. Calls of active or inactive are those of the source. Unless noted, calls come from the whole dose curve.

Experiments:
[1] = biological target: Estrogen receptor (Homo sapiens) (UniProt P03372); assay: qHTS assay for small molecule antagonists of estrogen receptor alpha signaling (AID 588513; active = well fitted curve in the direction sought with a large enough effect in the signal ratio, with a control signal flat, not every such curve was filed as active; the % refers to the signal ratio; note: % is set by controls: 0 for no effect and ±100 for the full control effect)
Estrogen receptor (Homo sapiens), sequence (P03372 whole entry, looked up): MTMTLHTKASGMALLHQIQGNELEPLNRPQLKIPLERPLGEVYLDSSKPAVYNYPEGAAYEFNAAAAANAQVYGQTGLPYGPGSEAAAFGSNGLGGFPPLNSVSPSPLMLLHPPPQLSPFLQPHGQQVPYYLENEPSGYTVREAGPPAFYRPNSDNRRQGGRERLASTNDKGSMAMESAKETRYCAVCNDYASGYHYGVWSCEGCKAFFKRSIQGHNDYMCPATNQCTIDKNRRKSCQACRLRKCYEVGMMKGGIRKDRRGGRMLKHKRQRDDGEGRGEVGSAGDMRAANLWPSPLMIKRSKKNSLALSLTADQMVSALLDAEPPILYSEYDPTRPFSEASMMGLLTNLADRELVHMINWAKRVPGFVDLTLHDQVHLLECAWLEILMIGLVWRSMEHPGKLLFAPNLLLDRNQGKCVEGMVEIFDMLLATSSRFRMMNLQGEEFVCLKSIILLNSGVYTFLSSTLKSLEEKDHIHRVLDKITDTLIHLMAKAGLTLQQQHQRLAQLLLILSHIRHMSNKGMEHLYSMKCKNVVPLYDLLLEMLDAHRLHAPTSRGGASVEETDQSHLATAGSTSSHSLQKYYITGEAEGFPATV
Outline: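 Fluorescence from CCF4 substrate after 2 h at room temperature gave reporter activity; cells had been exposed to compound and 0.5nM 17-beta-estradiol for 18 h at 37 C. Hill-equation fitting yielded IC50 and maximal response.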

[2] = biological target: Estrogen receptor (Homo sapiens) (UniProt P03372); assay: qHTS assay for small molecule agonists of estrogen receptor alpha signaling (AID 588514);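 note: 0% = vehicle only and 100% = reference agonist; nearly all actives have a fitted effect of over 70% in size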
Outline: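 Read-out: CCF4 fluorescence from a beta-lactamase reporter in ER-alpha-UAS-bla HEK 293 cells after 18 hrs of compound exposure at 37 C. Normalized to 20 nM 17-beta-estradiol (100%) and DMSO (0%).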

[3] = biological target: Peroxisome proliferator-activated receptor delta (Homo sapiens) (UniProt Q03181); assay: qHTS assay for small molecule agonists of peroxisome proliferator-activated receptor delta signaling (AID 588534);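 note: 0% = DMSO basal wells and 100% = positive control agonist at 10 µM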
Peroxisome proliferator-activated receptor delta (Homo sapiens), sequence (Q03181 whole entry, looked up): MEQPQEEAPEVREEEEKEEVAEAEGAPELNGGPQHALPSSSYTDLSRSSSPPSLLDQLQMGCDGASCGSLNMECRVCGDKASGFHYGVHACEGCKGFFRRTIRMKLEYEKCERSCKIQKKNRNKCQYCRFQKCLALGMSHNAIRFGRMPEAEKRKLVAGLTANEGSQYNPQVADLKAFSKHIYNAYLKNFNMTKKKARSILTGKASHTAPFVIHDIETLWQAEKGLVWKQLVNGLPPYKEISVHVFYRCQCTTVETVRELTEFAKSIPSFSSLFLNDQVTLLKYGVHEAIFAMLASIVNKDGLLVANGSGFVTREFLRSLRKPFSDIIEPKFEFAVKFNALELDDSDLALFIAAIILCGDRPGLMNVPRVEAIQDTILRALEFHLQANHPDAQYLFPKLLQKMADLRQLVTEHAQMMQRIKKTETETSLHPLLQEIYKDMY
Outline: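 Titration series tested in agonist mode on beta-lactamase reporter cells; 18 hrs at 37 C after a 5 hr pre-incubation. Readout: CCF4 fluorescence, 2 hrs RT. Hill equation gives EC50 and maximal response.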

[4] = biological target: Peroxisome proliferator-activated receptor gamma (Homo sapiens) (UniProt P37231); assay: qHTS assay for small molecule agonists of peroxisome proliferator-activated receptor gamma signaling (AID 588536; active = well fitted curve in the direction sought with a large enough effect in the signal ratio, with a control signal flat, not every such curve was filed as active; the % refers to the signal ratio;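 note: 0% = DMSO basal wells and 100% = rosiglitazone at 2 µM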)
Peroxisome proliferator-activated receptor gamma (Homo sapiens), sequence (P37231 whole entry, looked up): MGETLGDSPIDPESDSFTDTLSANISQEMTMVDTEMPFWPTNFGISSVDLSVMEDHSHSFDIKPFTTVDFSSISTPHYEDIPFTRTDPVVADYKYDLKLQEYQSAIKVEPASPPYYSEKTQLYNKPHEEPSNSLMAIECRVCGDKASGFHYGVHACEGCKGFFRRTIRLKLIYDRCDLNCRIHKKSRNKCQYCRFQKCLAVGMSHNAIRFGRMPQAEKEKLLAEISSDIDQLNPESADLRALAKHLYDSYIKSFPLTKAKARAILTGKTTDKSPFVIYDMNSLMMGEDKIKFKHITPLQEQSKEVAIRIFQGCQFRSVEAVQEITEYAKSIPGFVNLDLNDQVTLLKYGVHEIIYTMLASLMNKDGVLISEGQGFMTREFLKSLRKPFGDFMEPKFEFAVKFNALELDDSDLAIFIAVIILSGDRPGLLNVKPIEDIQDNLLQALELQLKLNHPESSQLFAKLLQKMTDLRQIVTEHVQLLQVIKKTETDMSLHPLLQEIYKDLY
Outline: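 Using GeneBLAzer HEK293 cells, response was quantified by CCF4 fluorescence and normalized between basal DMSO (0%) and rosiglitazone 2 uM (100%); curves yielded half-maximal stimulation concentration and efficacy.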

[5] = biological target: Vitamin D3 receptor (Homo sapiens) (UniProt P11473); assay: qHTS assay for small molecule antagonists of vitamin D receptor signaling (AID 588541);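 note: receptor activated by calcitriol during compound treatment; series mostly up to about 77 µM; % is set by controls: 0 for no effect and ±100 for the full control effect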
Vitamin D3 receptor (Homo sapiens), sequence (P11473 whole entry, looked up): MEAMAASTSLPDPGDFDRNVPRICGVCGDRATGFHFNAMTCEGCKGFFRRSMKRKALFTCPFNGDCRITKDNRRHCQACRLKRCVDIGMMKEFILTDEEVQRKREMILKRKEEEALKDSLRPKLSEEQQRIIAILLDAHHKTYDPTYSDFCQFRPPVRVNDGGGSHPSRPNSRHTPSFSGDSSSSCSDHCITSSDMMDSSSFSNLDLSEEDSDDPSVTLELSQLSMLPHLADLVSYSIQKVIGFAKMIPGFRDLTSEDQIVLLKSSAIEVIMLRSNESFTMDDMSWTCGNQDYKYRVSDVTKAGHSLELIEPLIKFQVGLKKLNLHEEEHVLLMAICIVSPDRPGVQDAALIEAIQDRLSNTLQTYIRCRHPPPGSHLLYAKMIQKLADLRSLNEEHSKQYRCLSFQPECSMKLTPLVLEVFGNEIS
Outline: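 VDR-UAS-bla HEK293T cells in 2% charcoal-stripped FBS were stimulated with 1-alpha,25-dihydroxyvitamin D3 (3 nM final) plus compound for 16 h at 37 C. The beta-lactamase CCF4 readout was normalized to 50 nM agonist and DMSO, and Hill fits gave IC50.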

[6] = biological target: Vitamin D3 receptor (Homo sapiens) (UniProt P11473); assay: qHTS assay for small molecule agonists of vitamin D receptor signaling (AID 588543);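 note: 0% = DMSO basal and 100% = reference agonist control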
Outline: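 Reporter cells (HEK293T, VDR-UAS-bla) were seeded in medium with 2% charcoal-stripped serum and incubated 5 h, then compounds in concentration series were added for 16 h at 37 °C. Stimulation was scaled between DMSO basal and 50 nM 1α,25-dihydroxyvitamin D3.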

[7] = qHTS assay for small molecule agonists of retinoid X receptor alpha signaling (AID 588544); details: HEK293T RXRa-UAS-bla, beta-lactamase reporter, 18 h; 530 nm emission
[8] = qHTS assay for small molecule antagonists of retinoid X receptor alpha signaling (AID 588546; active = well fitted inhibition curve with a large enough effect in the signal ratio, with a control signal flat, not every such curve was filed as active; the % refers to the signal ratio;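 note: cells stimulated with 9-cis-retinoic acid as agonist; % is set by controls: 0 for no effect and ±100 for the full control effect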); details: HEK293T RXRa-UAS-bla, beta-lactamase ratio, antagonist mode; measured here: W530 green channel, cytotoxicity proxy
Outline: (§1)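 Beta-lactamase reporter inhibition, read as CCF4 fluorescence ratio (ex 405, em 460/530 nm) after 2 h at RT. HEK293T UAS-bla cells, 2500/well, were stimulated with 9-cis-RA at 500 or 100 nM final alongside test compound for 18 h at 37 C.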

[9] = biological target: Retinoic acid receptor RXR-alpha (Homo sapiens) (UniProt P19793); assay: as above; details: HEK293T RXRa-UAS-bla, beta-lactamase ratio, antagonist mode
Retinoic acid receptor RXR-alpha (Homo sapiens), sequence (P19793 whole entry, looked up): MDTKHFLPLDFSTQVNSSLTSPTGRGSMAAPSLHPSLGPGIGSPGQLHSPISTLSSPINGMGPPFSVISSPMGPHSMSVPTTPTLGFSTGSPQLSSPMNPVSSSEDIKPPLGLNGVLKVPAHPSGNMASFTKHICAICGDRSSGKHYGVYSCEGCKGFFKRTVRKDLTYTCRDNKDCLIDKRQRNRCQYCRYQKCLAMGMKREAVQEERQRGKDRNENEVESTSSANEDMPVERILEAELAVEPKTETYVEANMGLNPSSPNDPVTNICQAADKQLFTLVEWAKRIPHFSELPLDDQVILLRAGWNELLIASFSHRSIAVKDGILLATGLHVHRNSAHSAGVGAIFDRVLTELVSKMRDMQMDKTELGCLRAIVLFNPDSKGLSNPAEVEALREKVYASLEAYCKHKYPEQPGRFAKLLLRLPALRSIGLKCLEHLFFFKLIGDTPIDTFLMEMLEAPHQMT
Outline: as §1

[10] = qHTS assay for small molecule activators of the nuclear factor-kappa B (NF-kB) signaling pathway (AID 651749; active = well fitted activation curve with a large enough effect in the signal ratio; the % refers to the signal ratio; note: series mostly up to about 77 µM; % of control where 0% means no effect); details: NF-kB-bla ME-180 cells, beta-lactamase FRET ratio, 16 h; activation: stronger effect = higher value
Outline: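 NF-kB-bla ME-180 cells, 2,000/well; 23 nL compound or DMSO pinned; 16 hr, 37C/5% CO2; beta-lactamase FRET read-out.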

[11] = qHTS assay for environmental chemicals that activate the Aryl hydrocarbon Receptor (AhR) signaling pathway (AID 651777; active = well fitted curve in the direction sought with a large enough effect; an effect the other way counts as inactive or inconclusive; note: % of control where 0% means no effect; nearly all actives have a fitted effect of over 15% in size); details: 1A2-DRE human hepatoma cells, luciferase, 24 h; activation: stronger effect = higher value
Outline: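 Stable CYP1A2 promoter/DRE-luciferase human hepatoma line treated 24 hr; One-Glo luminescence, 30 min RT.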

[12] = biological target: Peroxisome proliferator-activated receptor alpha (Homo sapiens) (UniProt Q07869); assay: qHTS assay for small molecule agonists of the peroxisome proliferator-activated receptor alpha (PPARalpha) signaling pathway (AID 651778; active = well fitted curve in the direction sought with a large enough effect; an effect the other way counts as inactive or inconclusive; note: % of control where 0% means no effect); details: PathHunter PPARalpha complementation, chemiluminescence, 6 h; max response: stronger effect = higher value
Peroxisome proliferator-activated receptor alpha (Homo sapiens), sequence (Q07869 whole entry, looked up, the tested form may be a part): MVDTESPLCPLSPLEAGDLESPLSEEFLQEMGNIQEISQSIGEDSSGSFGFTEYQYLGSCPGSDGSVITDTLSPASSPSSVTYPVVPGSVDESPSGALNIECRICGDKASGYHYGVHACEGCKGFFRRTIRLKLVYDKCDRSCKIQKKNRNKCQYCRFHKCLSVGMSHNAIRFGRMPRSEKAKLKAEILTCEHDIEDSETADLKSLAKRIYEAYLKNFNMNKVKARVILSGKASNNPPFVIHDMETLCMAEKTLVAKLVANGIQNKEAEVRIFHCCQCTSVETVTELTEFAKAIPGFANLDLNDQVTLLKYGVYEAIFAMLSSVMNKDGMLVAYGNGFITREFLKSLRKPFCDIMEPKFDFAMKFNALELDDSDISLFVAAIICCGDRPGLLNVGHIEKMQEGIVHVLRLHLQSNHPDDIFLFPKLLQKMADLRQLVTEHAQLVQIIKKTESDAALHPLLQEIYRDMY
Outline: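 Enzyme-fragment complementation assay in which ligand-bound PPARalpha translocates and forms an active enzyme that generates chemiluminescence. Cells were plated overnight, exposed to compound for 6 hr at 37 C, and then given detection reagent for 60 min at room temperature.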

[13] = qHTS assay for small molecule agonists of the antioxidant response element (ARE) signaling pathway measured by Nrf2-dependant transcriptional activity - cell viability counter screen (AID 720653; active = well fitted curve in the direction sought with a large enough effect in the repeat runs; an effect the other way counts as inactive or inconclusive; note: % is set by controls: 0 for no effect and ±100 for the full control effect); details: ARE-bla HepG2 viability, CellTiter-Glo ATP luminescence, 16 h; max response: stronger effect = lower value
Outline: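 ARE-bla HepG2 cells treated with compounds for 16 h at 37C; this counter screen measures viability as intracellular ATP by CellTiter-Glo luminescence after 30 min at room temperature.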

[14] = qHTS assay for cell viability of HEK293 cells (AID 743288; active = well fitted curve in the direction sought with a large enough effect; an effect the other way counts as inactive or inconclusive; note: % is set by controls: 0 for no effect and ±100 for the full control effect; nearly all actives have a fitted effect of over 50% in size); details: ATP luminescence (CellTiter-Glo), 18 h; max response: stronger effect = lower value
Outline: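 Viable-cell counts were inferred from luciferase-based ATP content in HEK293 cells seeded at 2,000/well, pre-incubated ≥5 h, then dosed with DMSO-solubilised compounds for 18 h at 37 C.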

[15] = qHTS assay for cell viability of the p53RE-bla HCT-116 cell line (AID 743292; active = well fitted curve in the direction sought with a large enough effect; an effect the other way counts as inactive or inconclusive; note: % is set by controls: 0 for no effect and ±100 for the full control effect; nearly all actives have a fitted effect of over 55% in size)
Outline: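 Readout: CellTiter-Glo luminescence after 30 min RT. Treatment: compounds in DMSO, 16 h, 37 C. Cells: CellSensor p53RE-bla HCT-116, 4,000/well, preincubated 5 h.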

[16] = biological target: Glucocorticoid receptor (Homo sapiens) (UniProt P04150); assay: qHTS assay for small molecule agonists of glucocorticoid receptor signaling (AID 588532; active = well fitted curve in the direction sought with a large enough effect in the signal ratio, with a control signal flat; the % refers to the signal ratio;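 note: 100% = dexamethasone at 0.1 µM and 0% = DMSO only wells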); details: HeLa MMTV-bla, beta-lactamase ratio, agonist, 18 h; activation: stronger effect = higher value, percent of dexamethasone control, DMSO zero
Glucocorticoid receptor (Homo sapiens), sequence (P04150 whole entry, looked up): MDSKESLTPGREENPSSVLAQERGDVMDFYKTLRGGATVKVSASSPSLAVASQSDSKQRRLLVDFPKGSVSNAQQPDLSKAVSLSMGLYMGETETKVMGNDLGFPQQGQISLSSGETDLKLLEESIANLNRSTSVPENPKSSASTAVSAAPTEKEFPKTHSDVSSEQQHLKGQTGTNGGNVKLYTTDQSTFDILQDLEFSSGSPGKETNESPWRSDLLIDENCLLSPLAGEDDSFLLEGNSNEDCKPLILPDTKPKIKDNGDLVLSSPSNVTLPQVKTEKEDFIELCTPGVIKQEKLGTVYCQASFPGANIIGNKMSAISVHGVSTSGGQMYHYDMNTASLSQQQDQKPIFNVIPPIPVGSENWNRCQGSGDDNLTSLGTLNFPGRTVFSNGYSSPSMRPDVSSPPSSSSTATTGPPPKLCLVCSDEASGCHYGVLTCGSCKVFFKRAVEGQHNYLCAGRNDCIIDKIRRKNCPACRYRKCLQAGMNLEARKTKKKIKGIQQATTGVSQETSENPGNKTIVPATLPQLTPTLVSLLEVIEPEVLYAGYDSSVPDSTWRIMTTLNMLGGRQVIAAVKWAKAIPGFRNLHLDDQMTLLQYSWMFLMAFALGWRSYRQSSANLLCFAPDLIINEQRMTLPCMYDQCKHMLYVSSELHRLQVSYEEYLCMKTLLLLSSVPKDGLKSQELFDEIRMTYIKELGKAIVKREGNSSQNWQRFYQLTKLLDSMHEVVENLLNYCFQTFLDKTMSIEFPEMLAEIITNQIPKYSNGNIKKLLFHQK
Outline: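 MMTV-bla HeLa beta-lactamase reporter cells in 1% charcoal/dextran FBS medium, compounds up to 92 uM for 18 h at 37 C, CCF4 readout; normalized to 0.1 uM dexamethasone (100%), EC50 and efficacy from Hill fits.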

[17] = biological target: Thyroid hormone receptor beta (Homo sapiens) (UniProt P10828); assay: qHTS assay for small molecule agonists of thyroid hormone receptor beta signaling (AID 588545);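 note: 0% = DMSO only and 100% = 10 nM T3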
Thyroid hormone receptor beta (Homo sapiens), sequence (P10828 whole entry, looked up): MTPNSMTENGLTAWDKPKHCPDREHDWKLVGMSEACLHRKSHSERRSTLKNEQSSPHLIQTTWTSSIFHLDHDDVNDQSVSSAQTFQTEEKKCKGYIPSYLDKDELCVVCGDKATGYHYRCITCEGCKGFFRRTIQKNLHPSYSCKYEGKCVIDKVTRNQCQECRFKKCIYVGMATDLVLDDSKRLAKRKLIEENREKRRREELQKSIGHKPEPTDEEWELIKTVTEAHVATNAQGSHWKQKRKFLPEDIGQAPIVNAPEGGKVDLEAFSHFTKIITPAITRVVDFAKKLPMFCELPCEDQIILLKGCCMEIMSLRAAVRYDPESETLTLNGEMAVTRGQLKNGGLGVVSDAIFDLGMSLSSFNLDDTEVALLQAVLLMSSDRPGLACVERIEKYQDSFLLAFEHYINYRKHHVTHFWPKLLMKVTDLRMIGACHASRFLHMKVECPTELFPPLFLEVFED
Outline: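 Efficacy and EC50 values derive from Hill fits of qHTS titration data, normalized to 10 nM T3 and DMSO-only wells. HEK 293 reporter cells were stimulated for 18 hrs at 37 C, with beta-lactamase activity measured by CCF4 fluorescence.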

[18] = qHTS assay for small molecule activators of the p53 signaling pathway (AID 651743; active = well fitted activation curve with a large enough effect in the signal ratio, not every such curve was filed as active; the % refers to the signal ratio; note: series mostly up to about 92 µM; % of control where 0% means no effect); details: HCT-116 p53RE-bla, beta-lactamase FRET ratio, 16 h; activation: stronger effect = higher value
Outline: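 Reporter: beta-lactamase driven by p53 response elements, stably integrated in HCT-116 cells. Cells seeded at 4,000/well, 5 h preincubation, compound (DMSO) 16 h at 37 C; B/G FRET substrate 2 h RT; fluorescence intensity read.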

[19] = qHTS assay for small molecule agonists of the antioxidant response element (ARE) signaling pathway measured by Nrf2-dependant transcriptional activity (AID 720636; active = well fitted curve in the direction sought with a large enough effect in the repeat runs; an effect the other way counts as inactive or inconclusive;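 note: HepG2 cells with an ARE-driven luciferase reporter; % of control where 0% means no effect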)
Outline: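 Reporter gene assay, HepG2 ARE-luc: 16 hr compound, 37 C, 5% CO2; read-out luciferase luminescence.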

| Compound | Potency [1] | Potency [2] | outcome [3] | Potency [4] | Potency [5] | outcome [6] | max response [7] | max response [8] | max response [9] | activation [10] | activation [11] | max response [12] | max response [13] | max response [14] | Potency [15] | activation [16] | Potency [17] | activation [18] | Potency [19] |
| --- | --- | --- | --- | --- | --- | --- | --- | --- | --- | --- | --- | --- | --- | --- | --- | --- | --- | --- | --- |
| CCOC1Oc2ccc(OS(C)(=O)=O)cc2C1(C)C (stereo not given) | inactive | inactive | inactive | inactive | inactive | inactive | 7.47% | -7.46% | -7.44% (inactive) | 0.657% (inactive) | 1.08% (inactive) | -0.11% (inactive) | -22.7% (inactive) | -23.7% (inactive) | inactive | – | – | – | – |
| C=CC(=O)NCO | inactive | inactive | inactive | inactive | inactive | inactive | -12.6% and -9.15% | -9.77% and -7.1% | 4.89% (inactive) and 0.243% (inactive) | 0.439% (inactive) and -0.866% (inactive) | 0.0723% (inactive) and 1.42% (inactive) | -1.6% (inactive) and -1.01% (inactive) | -3.08% (inactive) and -9.83% (inactive) | – | inactive | -0.576% (inactive) and 6.11% (inactive) | inactive | 0.261% (inactive) and -0.511% (inactive) | inactive |
| CCCCN(CC)C(=O)SCCC | inactive | inactive | inactive | inactive | inactive | inactive | -10.1% | -6.82% | 3.02% (inactive) | -0.995% (inactive) | 0.496% (inactive) | 0.725% (inactive) | -4.49% (inactive) | -1.81% (inactive) | inactive | 4.14% (inactive) | inactive | 2.73% (inactive) | inactive |
| Nc1ccc([N+](=O)[O-])cc1Cl | inactive | inactive | inactive | inactive | inactive | inactive | -7.96% | -11.1% | -1.45% (inactive) | 0.235% (inactive) | 3.47% (inactive) | -5.45% (inactive) | 3.06% (inactive) | -1.89% (inactive) | inactive | -4.74% (inactive) | inactive | -0.946% (inactive) | inactive |
| CC1CCCCC1NC(=O)Nc1ccccc1 (stereo not given) | inactive | inactive | inactive | – | inactive | – | – | -4.7% | -9.04% (inactive) | -4.02% (inactive) | 6.72% (inactive) | -0.607% (inactive) | -4.51% (inactive) | -11.4% (inactive) | inactive | -3.51% (inactive) | inactive | 0.836% (inactive) | – |
| C=CCC1=C(C)[C@@H](OC(=O)[C@@H]2[C@@H](C=C(C)C)C2(C)C)CC1=O | inactive | inactive | – | – | inactive | inactive | 6.67% | -5.3% | -11.9% (inactive) | -0.0415% (inactive) | 1.77% (inactive) | 2.33% (inactive) | -11.6% (inactive) | -2.02% (inactive) | inactive | 1.31% (inactive) | inactive | 0.97% (inactive) | inactive |
| CC(C)(C)N(NC(=O)c1ccc(Cl)cc1)C(=O)c1ccccc1 | inactive | inactive | inactive | inactive | inactive | – | -8.46% | -5.95% | 4.87% (inactive) | – | 1.26% (inactive) | -3.24% (inactive) | -5.92% (inactive) | -8.37% (inactive) | inactive | -0.985% (inactive) | inactive | – | inactive |
| Cc1ccccc1C(=O)Nc1cccc(OC(C)C)c1 | inactive | inactive | inactive | – | – | – | -12.9% | -1.03% | -11.3% (inactive) | 0.221% (inactive) | – | -0.819% (inactive) | -14.9% (inactive) | -16% (inactive) | inactive | 2.19% (inactive) | inactive | -3.37% (inactive) | – |
| CNC(=O)Oc1cccc2c1OC(C)(C)C2O (stereo not given) | inactive | inactive | inactive | inactive | inactive | inactive | -10.1% | -12.4% | -10.3% (inactive) | 0.725% (inactive) | 0.301% (inactive) | -1.14% (inactive) | -15.8% (inactive) | -0.251% (inactive) | – | 12.4% (inactive) | – | -0.021% (inactive) | inactive |
